The campaign covered roughly 310,000 compounds. About 18,000 (5.8%) were called active. Another 22% or so got no clear call; they are omitted. Many of the other results were omitted from the sample, so actives are more common in it than they were. Values without a mark were called inactive. Calls follow the shape of the dose curve; as a rule, active = well fitted inhibition curve with a large enough effect; inconclusive = small, poorly fitted or top-dose-only effect, or another doubt; inactive = no such curve, though single readings can be large or run the other way.
test: Primary qHTS for delayed death inhibitors of the malarial parasite plastid, 48 hour incubation; conditions: P. falciparum luciferase growth in erythrocytes; series mostly up to 28.7 µM; activity change, negative = inhibition: at the top concentration
From the text: The goal of this screen is to discover new antimalarial compounds that act by inhibiting the development of the apicoplast in the malarial parasite Plasmodium falciparum. The biochemical processes that make this organelle essential for erythrocytic stage parasites are not well understood. However, antibiotics such as azithromycin and tetracycline, which target the apicoplast translational machinery, have a potent antimalarial effect.
We have developed a cell-based assay that measures parasite growth based on the expression of an integrated copy of a firefly luciferase reporter. To detect small molecules that cause this "delayed death" phenotype, erythrocytes infected with the luciferase-expressing parasites were incubated with compounds for either one or two generations, corresponding to 48 and 96 hours, respectively. Compounds that inhibit parasite growth in the second generation, but not the first, should be enriched in antimalarials that target the apicoplast. Growth inhibition is detected by a decrease in luciferase activity.
Assay Provider: David Fidock and Eric Ekland, Columbia University
Keywords: NIH Roadmap, MLPCN, MLI, MLSMR, qHTS, NCGC, qHTS, malaria, luciferase, viability
Four microliters of culture medium (RPMI 1640 with 0.5% w/v Albumax (GIBCO), 24 mM sodium bicarbonate and 10 ug/mL gentamycin) were dispensed by a Multi-drop Combi into white solid 1536-well plates (Grenier) and 23 nL compound was added by a pin tool. Four microliters of infected erythrocytes (2% hematocrit, 0.1% parasitemia final concentration) in culture medium were dispensed and the plates incubated for 48 hours at 37 C in 5% CO2. Two microliters of luciferase detection reagent was added and luminescence was detected by a ViewLux (PerkinElmer) reader.
% is scaled to controls: 0 for no effect and ±100 for the full control effect; potency is read from the fitted curve at half-maximal effect.

Compound | activity change, negative = inhibition [%] | Potency
COc1cc(NS(=O)(=O)c2ccc(NC(=O)c3ccc([N+](=O)[O-])cc3)cc2)ncn1 | -4.13 | 
CC12CCC(C(=O)N3CCN(c4ncccn4)CC3)(c3nc4ccccc4nc31)C2(C)C (stereo unspecified) |  | 11.7 µM (active)
O=C(c1nnc(-c2ccc(Cl)cc2)o1)C1CCCC1 | 53.1 | 
Cc1ccc2nc(NC(=O)C3CSC4(C)CCC(=O)N34)sc2c1 (stereo unspecified) | 35.9 | 
CC(C(=O)c1ccc(-c2ccccc2)cc1)[n+]1cccc(Br)c1 (stereo unspecified) | 43.3 | 
Cc1nc(S(=O)(=O)c2ccc(Br)cc2)nc2c1CCC2 | -12.4 | 
Oc1c(CN2CCN(c3ccc(F)cc3)CC2)cc(Cl)c2cccnc12 |  | 1.85 µM (active)
Cc1ccccc1Nc1nc(-c2cccnc2)cs1 | 20.1 | 
Cn1c(Nc2ccccc2)cc(=O)n(C)c1=O | -11.8 | 
Cc1ccc(NS(=O)(=O)c2ccc3c(c2)oc(=O)n3C)c(C)c1 | 22 | 
O=C(CCN1C(=O)[C@@H]2Cc3ccccc3CN2C1=O)NCCc1ccccc1 | 0.996 | 
O=C(CCS(=O)(=O)c1ccc2c(c1)NC(=O)CS2)NCc1ccccc1Cl | 4.89 | 
CCN1CCCC1CNc1ncnc2c1[nH]c1ccc(F)cc12 (stereo unspecified) |  | 2.33 µM (active)
CC(C)CCNC(=O)c1ccc2c(Cl)c3c(nc2c1)CCC3 | 50.2 | 
Cn1c(CCC(=O)Nc2ccccc2F)nnc1SCC(=O)Nc1ccccc1Cl | -15.2 | 
Cc1cc(NC(=O)Nc2c[nH]c(=O)[nH]c2=O)ccc1Br | 44.9 | 

Compound | activity change, negative = inhibition [%] | Potency
COc1cc(CC(=O)N2CCC(n3nccc3NC(=O)C3CC3)CC2)cc(OC)c1OC | 41.4 | 
Cc1[nH]c2ccccc2c1CCN(Cc1cccs1)C(=S)NC(C)(C)C | -11.3 | 
O=C(NCc1nnc(SCC(=O)N2CCCCCC2)o1)c1ccc(F)cc1 | -11.3 | 
COc1cccc(CNCc2ccc3c(c2)OCO3)c1 | -0.266 | 
Cc1cc(C)n2nc(CNS(=O)(=O)c3c(F)c(F)c(F)c(F)c3F)nc2n1 | 0 | 
CCOc1ccc(NC(=O)c2ccc(NC(=O)C3CCCO3)cc2)cc1 (stereo unspecified) | 11.7 | 
Cc1sc2ncn(CC(=O)NCCCC(=O)N3CCN(c4ccccc4F)CC3)c(=O)c2c1C | 17.2 | 
O=C(Nc1c2c(nn1-c1ccccc1)CS(=O)(=O)C2)C1CCCC1 | -1.05 | 
O=C(Nn1cnnc1)c1cc(Cl)ccc1Cl | 2.15 | 
CCC(C)N1CC(=O)N2Cc3[nH]c4ccccc4c3C[C@H]2C1=O (stereo partly specified) | -9.23 | 
COc1cccc(/C=N/Nc2ncc(C(F)(F)F)cc2Cl)c1O |  | 1.04 µM (active)
COc1ccc(CNC(=O)Cc2ccc(-c3ccccc3)cc2)cc1OC | -7.62 | 
Cc1cc2c(cc1C)[n+](C)cn2CC(O)COCC1CC=CCC1 (stereo unspecified) |  | 2.94 µM (active)
c1ccc(-c2noc(-c3cccs3)n2)nc1 | 209 | 
Cc1[nH]n(C)c(=O)c1C(=O)c1c(-c2c(Cl)cccc2Cl)noc1C | -1.52 | 

Reference: PubChem BioAssay AID504832 (National Center for Advancing Translational Sciences (NCATS), 2011)
